An excerpt weighted towards active compounds, which were near 2.4% of everything screened.
CHRM1 PAM = human M1 muscarinic receptor positive allosteric modulators, primary screen, CHO-K1 cells, Fluo-8 calcium fluorescence, 1536-well | Muscarinic acetylcholine receptor M1 (Homo sapiens), P11229 | CHO-K1 hM1, ACh EC20; 0% = ACh EC20, 100% = maximal ACh | activation, % at 3 µM | hit rate 0.088% among 360,000; in the data active = activation above about 19%, passing the limit was not always enough
Target sequence (P11229 whole entry, looked up): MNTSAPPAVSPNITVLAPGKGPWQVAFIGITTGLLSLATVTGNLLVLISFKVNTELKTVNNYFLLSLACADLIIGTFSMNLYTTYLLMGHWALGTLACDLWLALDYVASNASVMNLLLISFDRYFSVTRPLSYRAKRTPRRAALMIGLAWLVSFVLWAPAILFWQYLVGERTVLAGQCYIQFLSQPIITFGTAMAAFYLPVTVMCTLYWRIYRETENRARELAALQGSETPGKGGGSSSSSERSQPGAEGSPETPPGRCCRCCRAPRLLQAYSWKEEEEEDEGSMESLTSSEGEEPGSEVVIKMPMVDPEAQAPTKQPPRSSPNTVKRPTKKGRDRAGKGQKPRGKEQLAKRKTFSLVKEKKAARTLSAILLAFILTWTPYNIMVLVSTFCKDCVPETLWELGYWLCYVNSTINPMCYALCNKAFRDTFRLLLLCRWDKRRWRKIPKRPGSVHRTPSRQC
CHO-K1 Ca ag = counter-screen for M1 agonists: effect in parental CHO-K1 cells. hit rate 0.48% among 360,000. activation, % at 3 µM. AID 602248, 2012. Fluo-8 calcium fluorescence; scaled to maximal ATP response, vehicle zero; in the data active = activation above about 15%;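 note: untransfected CHO-K1 host cells lacking M1 receptor as counterscreen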
CHRM1 antagonist = human M1 muscarinic receptor antagonists, primary screen, CHO-K1 cells, Fluo-8 calcium fluorescence, 1536-well; hit rate 1.3% among 360,000; inhibition, % at 3 µM; CHO-K1 hM1, ACh EC80 antagonist; AID 588852, 2011;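 active = percent inhibition above its own plate's cutoff, namely the mean of that plate's compound wells plus 3 SD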;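 note: peak over basal fluorescence ratio during 140 s after agonist addition; 0% = ACh EC80 plus DMSO and 100% = DMSO alone without agonist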
CHO-K1 Ca antag = counter-screen for M1 antagonists: effect in parental CHO-K1 cells. ATP-induced calcium, Fluo-8 fluorescence. inhibition, % at 3 µM. hit rate 0.6% among 360,000;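 active = inhibition above a per-plate cutoff, the plate's mean sample inhibition plus 3 SD, cut at about 24% in these data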;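 note: 0% = DMSO plus EC80 ATP and 100% = DMSO alone without ATP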
CHO-K1 Ca PAM = nonselective calcium activators in parental CHO-K1 cells, primary screen, counter-screen for M1 PAM project, cell-based, Fluo-8 calcium fluorescence, full deck, 1536-well; AID 602247, 2012; activation, % at 3 µM; hit rate 0.02% among 360,000; ATP EC20; 0% at ATP EC20, 100% at ATP max;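 active = activation above the run cutoff, the mean activation of all test compounds plus 3 SD, cut at about 40% in these data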;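 note: peak over basal fluorescence ratio in a 140 s read after ATP addition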
M1 ag = human M1 muscarinic receptor agonists, primary screen, Fluo-8 calcium fluorescence, CHO-K1 cells, HTS | Muscarinic acetylcholine receptor M1 (Homo sapiens), P11229 | CHO-K1 hM1, agonist mode; 0% DMSO, 100% acetylcholine EC100 | activation, % at 3 µM | hit rate 0.33% among 360,000 | AID 588814, 2011;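 active = activation above the run's mean compound activation plus 3 SD, cut at about 16% in these data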;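 note: peak over basal fluorescence ratio within a 140 s kinetic read after compound addition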
* hit, by the source's call; · = not tested or not shown.

SMILES | CHRM1 PAM | CHO-K1 Ca ag | CHRM1 antagonist | CHO-K1 Ca antag | CHO-K1 Ca PAM | M1 ag
COc1cccc(C(c2nnnn2C(C)(C)C)N2CCN(C/C=C/c3ccccc3)CC2)c1OC (stereo not drawn) | -30 | 0 | 42* | 17 | -6 | -11
CCn1c(CNC(=O)c2ccccc2F)cc2cc(C)ccc21 | -6 | 0 | 5 | 31* | -24 | -1
CSCCC(NC(=O)COc1ccccc1)C(=O)N(C)CC(=O)Nc1c(C)cccc1C (stereo not drawn) | 6 | 0 | -8 | -9 | 19 | -1
C[C@H](CO)N1C[C@H](C)[C@@H](CN(C)S(=O)(=O)c2ccccc2)Oc2ccc(NC(=O)Nc3ccc(C(F)(F)F)cc3)cc2C1=O | -7 | 1 | 1 | -13 | 14 | -7
Oc1ccccc1C1=Nc2nc3ccccc3n2C(c2ccccc2)C1 (stereo not drawn) | -3 | 1 | -29 | -5 | 16 | -3
COc1ccc(CN2CCCC(C(=O)c3cccc(C(F)(F)F)c3)C2)cc1O (stereo not drawn) | -36 | 0 | 31 | -6 | 13 | -15
COc1cccc(NC(=O)CSc2nnc(-c3ccoc3C)n2CC2CCCO2)c1 (stereo not drawn) | 2 | 0 | 0 | -3 | 4 | -3
O=C(NCc1ccccc1)c1cc(C2COCCN2C(=O)c2cccs2)on1 (stereo not drawn) | 7 | 1 | -6 | -10 | 16 | -4
CC1(C(=O)NS(=O)(=O)c2ccc(Cl)s2)CCN1C(=O)C1(c2ccc(Cl)cc2)CCC1 (stereo not drawn) | 16 | 0 | -8 | -7 | 1 | 1
O=S(=O)(c1ccccc1)c1ccc(N2CCCCCC2)cc1 | -23 | 3 | 29 | 9 | -17 | -9
CC(C)(C)C(=O)NC(=S)NNC(=O)C(c1ccccc1)c1ccccc1 | -24 | 107* | 91* | 47* | -32 | 114*
COc1ccccc1-n1c(-c2ccccc2)c[n+]2c1CCc1ccccc1-2 | -26 | 1 | 59* | -2 | 20 | -10
COc1ccc(-n2cc(CN(C)C(C)c3ccncn3)c(-c3cccc(F)c3)n2)cc1 (stereo not drawn) | 10 | 2 | -15 | -15 | 5 | -6
COc1cc(C(=O)NCCC(=O)NC(C)CCc2ccccc2)cc(OC)c1OC (stereo not drawn) | 2 | 0 | 0 | 1 | -5 | -2
CC(C)(C)S(=O)N1Cc2cc(CO)cc(-c3ccccc3)c2[C@@H]1CCO (stereo partly drawn) | 6 | 2 | -13 | -10 | 20 | -1
COc1ccc2c(c1)Sc1ccccc1N2CCN(C)C | -22 | 1 | 48* | -5 | 20 | -4
CC(C)OCCCNc1ncnc2c1[nH]c1ccccc12 | -29 | 16* | 39* | -14 | -11 | 2
CCOC(=O)c1c(NC(C)=O)sc2c1CCC(C=O)=C2Sc1ccccc1 | 1 | 0 | -4 | -8 | 14 | -5
COc1ccc(C(CC(=O)O)c2ccc3c(c2)OCO3)cc1 (stereo not drawn) | 12 | 0 | -11 | 0 | 12 | 0
CCCCC(=O)Nc1ccc(C(=O)Nc2nc(CC(=O)OCC)cs2)cc1 | 0 | 21* | 7 | 2 | 17 | 2
COc1ccc(-c2ccnc3nc(N4CCOCC4)nn23)cc1 | -3 | 0 | 3 | 24* | -7 | -1
Cc1noc(C)c1S(=O)(=O)Nc1ccc(C(=O)N2CCN(c3ccc(Cl)cc3)CC2)cc1 | -13 | 10 | 18* | 22 | 8 | 6
COc1cc2c(cc1OC)C(C)N(S(=O)(=O)c1ccc(Cl)nc1)CC2 (stereo not drawn) | 7 | 0 | -2 | 4 | -8 | -1
S=C(NCc1cccs1)Nc1cccc(Cl)c1 | -17 | 8 | 18 | -4 | -12 | -2
Nc1c(CNCc2nnn(Cc3ccccc3)c2N)nnn1Cc1ccccc1 | 10 | 1 | -14 | 2 | 9 | -9
SMILES | CHRM1 PAM | CHO-K1 Ca ag | CHRM1 antagonist | CHO-K1 Ca antag | CHO-K1 Ca PAM | M1 ag
CC(C)N1CCC1(C)C(=O)Nc1ccc2cn[nH]c2c1 (stereo not drawn) | 9 | 0 | -8 | 12 | -5 | -2
O=C(Nc1ccc(Br)cc1)NC1CCCCCCC1 | -14 | 14 | 30* | 10 | -1 | 3
O=C1C(=C2CCCCC2)SC(=S)N1Cc1ccco1 | -20 | 0 | 29* | -2 | 4 | -6
Cc1cccc(NS(=O)(=O)c2cc3c4c(c2)CC(=O)N4CCC3)c1C | 11 | 3 | -8 | -9 | 13 | 2
N#CC1=C(N)Oc2cc(N)ccc2C1c1cccc(F)c1 (stereo not drawn) | 8 | 2 | -9 | -13 | 22 | -4
CSc1ccccc1NC(=O)C(C)N(C)CC(=O)N1CCN(Cc2ccccc2)CC1 (stereo not drawn) | -1 | 1 | 4 | -10 | 10 | -5
O=C(NCc1ccc(F)cc1)C(=O)NCC1CCCN1S(=O)(=O)c1ccccc1 (stereo not drawn) | 14 | 0 | -10 | 21 | 10 | -2
O=C(CN1C(=O)NC2(CCOc3ccccc32)C1=O)NCCc1ccccc1 (stereo not drawn) | 2 | 0 | -5 | 0 | 1 | 1
COc1cc(SC)ccc1C(=O)Nc1ccc2c(c1)OCCO2 | -6 | 17* | 7 | -10 | 20 | -6
COc1ccc(/C=N/NC(=O)c2ccc(CN3C(=O)c4cccc5cccc3c45)cc2)cc1O | 1 | 0 | 0 | 3 | -9 | 23*
COCC1CCCCN1C(=O)c1cc(COc2ccc3ncccc3c2)on1 (stereo not drawn) | -16 | 20* | 55* | 33* | -24 | 6
CCOC(=O)N1CCC(N2Cc3cccc(C(=O)NC(C)c4ccc5c(c4)OCCO5)c3C2=O)CC1 (stereo not drawn) | 0 | -1 | -13 | 42* | -7 | -11
Cc1ccc(S(=O)(=O)N2C(=O)CCC2C(=O)O/N=C(\N)c2ccccc2)cc1 (stereo not drawn) | 19 | 1 | -9 | -5 | 10 | 18*
Cc1cc(NC(=O)COC(=O)C2CCN(S(=O)(=O)c3ccccc3)CC2)c([N+](=O)[O-])cc1C | -1 | 0 | -4 | 7 | -4 | -4
Cc1ccc(S(=O)(=O)NC(CC(C)C)C(=O)Oc2ccc3c4c(c(=O)oc3c2)CCC4)cc1 (stereo not drawn) | -19 | 3 | 43* | 25* | -12 | -4
CCC1CCc2sc(C(=O)NCC(c3ccccc3OC)N3CCCC3)cc2C1 (stereo not drawn) | -21 | 1 | 43* | -14 | 8 | -6
O=C(O)CNC(=O)c1ccccc1F | 6 | 0 | -2 | 11 | -5 | 0
Nc1ccc(N(CCO)CCO)cc1 | 3 | 1 | 2 | 100* | 5 | 0
Cc1csc2c(N3CCN(C(=S)Nc4ccc(C(F)(F)F)cc4)CC3)ncnc12 | -4 | 5 | 22 | 28* | -27 | 4
